Data published in PubChem BioAssay AID1566 (Sanford-Burnham Center for Chemical Genomics, 2009).
Several values for one entry are separate records, joined by “and”; a condition that tells them apart may be missing. Identical values can stand only once. Screen size: about 290,000 compounds; about 1,800 (0.62%) were called active. Rule as the data show it: active = inhibition above about 50%; inactive = the rest. Shown is part of a subset that was picked to be rich in actives.

Experiment: inhibition of NOD2-driven NF-kB reporter – cell-based, luminescence, uHTS, HEK293 (AID 1566)
Settings: HEK293 NOD2/NF-kB luciferase reporter, at 4 µM, stronger effect = higher value

inhibition, active:
Cc1ccc(C(=O)Nc2cc3ccccc3oc2=O)cc1 69.7%
CC1(C)Cc2c(ccc3ccccc23)C2=C(C(=O)N3CCCC3)C(=O)C(=O)N21 52.7%
CNc1nnc(-c2cc3cc(Cl)ccc3oc2=O)s1 94.4%
CCCCCCCCNc1ncnc2ccccc12 55.7%
COc1cccc(C(=O)NNC(=O)C(=O)Nc2ccc(C)c(Cl)c2)c1 78.2%
Clc1ccc(-n2ncc3c(N4CCCCCC4)ncnc32)cc1 70.6%
O=C(CCl)N(c1ccccc1)C1CCCCC1 52.5%
CCOc1ccc(OCc2ccc(C(=O)N/N=C(\C)c3ccccn3)cc2)cc1 76.9%
Cc1cccc2cc(CN(Cc3ccco3)C(=O)Nc3cccc(C#N)c3)c(Cl)nc12 55.3%
CN=c1scc(-c2ccccc2F)n1/N=C/c1ccc[nH]1 90.4%
Cc1cc(C(=O)CSc2nnc3ccccn23)c(C)n1-c1ccccc1 66.8%
CN1C(=O)/C(=C\c2ccccc2F)Sc2ccc(C(=O)NC3CCN(Cc4ccccc4)CC3)cc21 58.2%

inhibition, inactive:
CCCCNC1=CC(=O)C(=O)c2ccccc21 -26.1%
Cc1cc(C(=O)Nc2cccc(/C=C/C(=O)O)c2)c(C)o1 5.6%
Nc1cc(S(=O)(=O)N2CCCCC2)ccc1N1CCOCC1 9.9%
O=C(O)c1ccc2c(c1)CCC2 25.5%
CC(=O)c1c(C)[nH]c(C(=O)OCC(=O)Nc2ccc([N+](=O)[O-])cc2Cl)c1C 11%
Cc1ccc(CN2CCCN(C)CC2)c(C)c1 -3.4%
COc1ccc(-n2ncc3c(N4CCC(C(N)=O)CC4)ncnc32)cc1 -46.4%
COc1ccc(-n2c(C)cc(C3=NNC(=NC4CC4)SC3)c2C)cc1 -16.5%
O=C(CNC(=O)C1CCCCC1)NCc1ccco1 -3%
O=C(Nc1cccc2ccccc12)c1ccccc1Cl -7.8%
O=S(=O)(c1ccc(Cl)cc1)N1CCN(S(=O)(=O)N2CCCCCC2)CC1 -1.1%
COc1ccccc1NC(=O)c1cc2n(n1)C(C(F)(F)F)CC(c1ccc3c(c1)OCO3)N2 (stereo unspecified) 35.9%
Cc1nc2cc(N3CCCCC3)c(NC(=O)c3ccncc3)cc2c(=O)n1Cc1ccccc1 10.5%
O=C(/C=C\Nc1ccccn1)c1ccccc1 -121%
COc1ccc(C2NC(=O)NC(C)=C2[N+](=O)[O-])cc1OC (stereo unspecified) 9.2%
Cc1c(NP(=O)(Oc2ccccc2F)Oc2ccccc2F)c(=O)n(-c2ccccc2)n1C 7.9%
Cc1cccnc1NC(=O)CCNC(=O)c1ccccc1Cl -22.7%
Clc1cccc(-c2ccnc3nc(-n4cccc4)nn23)c1 5.6%
CCN(CC)S(=O)(=O)c1ccc(C)c(NC(=O)/C=C/c2cccs2)c1 -13.1%
Cc1cccc(SCC(=O)Nc2ccc3c(c2)OCCO3)c1 -70.2%
CC(SCc1ccccc1)C(=O)NC1CCCC1 (stereo unspecified) -2.5%
O=C(Nc1ccc2snnc2c1)N1CCCCC1 3.3%
c1cc[n+](CCC[n+]2ccccc2)cc1 11.7%
CC(C)(C#N)NC(=O)C(=O)c1c(-c2ccccc2)cc2ccccn12 5%
Cc1nc(SCc2ccccc2)nc2c1CCC2 -57.5%
COc1cc(CN2CCC(Cc3ccccc3)CC2)cc([N+](=O)[O-])c1O -1.9%
Cn1c(=O)c2c(nc(SCC(=O)O)n2Cc2cc3c(cc2Cl)OCO3)n(C)c1=O 3%
O=C(O)CNC(=S)N(Cc1ccccc1)Cc1ccccc1F 16.1%
CCOc1ccc(N=C2SC(C(=O)Nc3ccccc3C#N)C(N)=C2C(=O)Nc2ccc(Cl)cc2)cc1 (stereo unspecified) 13.4%
COc1cc2cc(CN(CCc3ccccc3C)C(=S)NCCCN3CCOCC3)c(=O)[nH]c2cc1OC 17.4%
CN1C(=O)/C(=C/c2ccccc2F)Sc2ccc(C(=O)N3CCCC3)cc21 37.3%
COC(=O)C1CC(Cl)CN1c1ncc(C(F)(F)F)cc1Cl (stereo unspecified) 17.1%
Cn1c(=O)c(C(=O)Nc2cnccn2)c(O)c2ccccc21 -39.4%
Cc1nc(N2CCN(C(=O)CCC(=O)O)CC2)c2c(C)c(C)sc2n1 13.1%
O=C(Nc1ccc2c(c1)OC1(CCCC1)O2)C1CC1 -19.4%
COc1ccc(NC(=O)CSc2ccc(-c3sc(C)nc3C)nn2)cc1 4.8%
Cc1ccc(C)c(N(C)C(=O)c2cc3c(=O)[nH]c4ccc(C)cc4c3s2)c1 -16%
c1ccc(-c2nc(-c3ccccn3)no2)cc1 20.1%
c1ccc2c(c1)SCc1nnc(-c3ccncc3)n1-2 5.9%
O=C(O)CSc1nc2ccccc2s1 0.2% and -11.4%
O=C(c1ccccc1)c1cc([N+](=O)[O-])ccc1N1CCOCC1 5.9%
COc1ccc(-c2oc3cccnc3c2-c2ccc(OC)nc2)cc1 -2.2%
O=C(NCCc1ccc(C(F)(F)F)cc1)C1CCC(=O)N(CCc2cccc(F)c2)C1 (stereo unspecified) -4.6%
Cc1cccc(Nc2nc(N)nc(CSC(=S)N3CCOCC3)n2)c1 -21.1%
O=C(CN1CCOCC1)N1CCc2ccccc2C(c2ccccc2)C1 (stereo unspecified) 17%
C=C(C)C(=O)Oc1ccc(N2C(=O)[C@@H]3C4C=CC(C4)[C@@H]3C2=O)cc1 -1.5%
CC(=O)Nc1c(-c2ccc(F)cc2)nc2ccccn12 -10.8%
Nc1nc(N2CCCCC2)nc2ccccc12 -20.9%
Cc1sc(NC(=O)CCC(=O)O)c(C(N)=O)c1-c1ccccc1 -3.9%
O=C1C=C(c2ccccc2)C[C@H](c2cccs2)[C@H]1n1cnc([N+](=O)[O-])c1 3.4%
C=CCn1c(O)c(C=Nc2ccc(CN3CCCCC3)cc2)c(=O)[nH]c1=S 25.5%
Cc1sc2c(=O)n3c(nc2c1C(=O)NC1CCCCC1)CCCCC3 16.8%
COc1ccc(O)c(-c2[nH]ncc2C(=O)c2ccccc2C)c1 5.8%
O=C(c1ccc(Br)c([N+](=O)[O-])c1)N1CCN(Cc2ccccc2)CC1 10%
Cc1ccc(NC(=O)C(C)Sc2n[nH]c(CNc3ccccc3)n2)cc1 (stereo unspecified) 3.6%
COc1cc2c(cc1OC)C(COc1ccc(F)cc1)N(C(C)=O)CC2 (stereo unspecified) 2.4%
CCC(C)(C)c1ccc(OCCCC[n+]2ccccc2)c(C(C)(C)CC)c1 12%
Cc1ccc(/C=N/c2sc3c(c2C(N)=O)CCCC3)o1 -59.1%
CC1=C(C(=O)OCc2ccccc2)C(c2cccc([N+](=O)[O-])c2)NC(=O)N1CCCCCC(=O)O (stereo unspecified) 10.6%
CC1Cc2ccccc2N1c1ncnc2nc[nH]c12 (stereo unspecified) 1.3%
C/C(=N\NC(=O)c1ccc(COc2ccccc2)cc1)c1ccncc1 -1.5%
Cc1ccccc1Nc1ccc2nonc2c1[N+](=O)[O-] 17.9%
CC(=O)N[C@@H](C)c1nc2ccccc2n1CCCN1CCN(c2nc(-c3ccc(C)cc3)cs2)CC1 44.3%
COc1cccc(/C=N/Nc2ccc(S(=O)(=O)O)cc2)c1O 15.4%
Cc1cc(NC(=O)CSc2ccc3c(c2)OCCO3)no1 14.9%
O=C(CSc1nc2ccccc2[nH]1)NCc1ccccc1 -35%
Clc1ccc(-n2ncc3c(N4CCCC4)ncnc32)cc1 17.1%
Cc1cc(C)c(C#N)c(SCc2nnc(-c3ccccc3[N+](=O)[O-])o2)n1 -197%
Cc1ccc(S(=O)(=O)Cc2ccc(C(=O)N3CCN(c4cccc(C)c4C)CC3)o2)cc1 13.8%
CCCCCCN1C=CC(=C2C(=O)c3ccccc3C2=O)C=C1 -6.6%
O=C(COc1cccc(C(F)(F)F)c1)Nc1ccc(S(=O)(=O)N2CCCC2)cc1 -5.9%
CCn1cnc2cc(NS(=O)(=O)c3ccc(OC)c(OC)c3)ccc21 0%
COc1cccc(C(=O)NNC(=O)C(=O)Nc2ccc(C)cc2)c1 4.6%
O=[N+]([O-])c1ccc(-c2cnc3ccccc3n2)cc1 -35.5%
O=C(NCCSCc1ccc(Cl)cc1)c1cccs1 6.3%
COc1cc(C(O)P(=O)(OC2CCCCC2)c2ccc(N(C)C)cc2)cc(OC)c1OC (stereo unspecified) 0.5%
COCCSc1nnc(NC(=O)C2CC(=O)N(CCc3ccc(F)cc3)C2)s1 (stereo unspecified) 16.7%
O=C(COC(=O)CCC(=O)c1cccs1)Nc1ccc(Cl)cn1 -14%
COc1ccc(-c2coc3c(C)c4oc(=O)c(CCC(=O)O)c(C)c4cc23)cc1 5.8%
CCOC(=O)/C(C#N)=C1/SC(CC)C(=O)N1c1ccc(Br)cc1 (stereo unspecified) -8.1%
Cc1noc(C)c1C(=O)NCc1ccccc1 16.6%
COc1cccc(CNC(=O)C2CCC(=O)N(C3CC3)C2)c1OC (stereo unspecified) -2.5%
COC(=O)[C@H](C)NC(=O)NC1CCCc2ccccc21 (stereo partly specified) 3.2%
COc1ccc(S(=O)(=O)N2CCCCCC2)cc1C(=O)OCc1c(C)noc1C 0.3%
